Test results: PubChem BioAssay AID504725 (Broad Institute, 2011)
Measured potencies and affinities stand elsewhere. Unmarked numbers belong to inactive results. The rule behind the calls is not given here.

Each compound was assayed against KSHV LANA C-terminal domain (residues 932-1162) binding to LBS DNA (UniProt O40947) (assay: inhibitors of C-LANA binding to LBS DNA, dose response, biochemical, fluorescence polarization, cherry-picked samples (AID 504725)). Settings: MBP-C-LANA / FAM-LBS DNA fluorescence polarization, percent change from plate compound-well median; series mostly up to 35 µM; activity change, negative = inhibition: at the top concentration.

First: Cc1cc(-c2nnc(SCC(=O)Nc3ccccc3)n2C)no1
Second: O=C(Nc1ccccc1F)c1coc(=O)c(Br)c1
The “activity change, negative = inhibition” value of the first is higher: 0.481% for the first, 0.139% for the second.

Going from `CC(=O)N(C(C)=O)N1C(=O)c2cccc3c(N4CCOCC4)ccc(c23)C1=O` to `COc1ccc(NC(=O)CN(C)CC(=O)Nc2ccc(N3CCOCC3)cc2)c([N+](=O)[O-])c1`, the “activity change, negative = inhibition” value rises from -9.94% to -0.918%.

Compared with `CC1CC(C)CN(C(=O)c2ccc3ncsc3c2)C1` (stereo not drawn), `CSCCC(NC(=O)c1ccccc1Cl)C(=O)N1CCCC(C)C1` (stereo not drawn) is lower in “activity change, negative = inhibition” value: 1.32% for the first, 0.532% for the second.

Compared with `Brc1c(CSc2nncc3ccccc23)nc2ccccn12`, `O=S(=O)(O)c1cccc2cccc(Nc3ccccc3)c12` is lower in “activity change, negative = inhibition” value: 1.03% for the first, -0.146% for the second.

Going from `CC(C)CC(=O)Nc1nnc(CSCc2ccc(F)cc2)s1` to `CCSc1nnc(Cc2cc(=O)[nH]c(=O)[nH]2)n1-c1ccc(F)cc1`, the “activity change, negative = inhibition” value falls from -0.834% to -1.06%.

Going from `COc1ccc(C(C)=O)cc1CN(C)C` to `COc1ccc(CCNC(=O)CCCNC(=O)Cn2cnc3sc(C)c(C)c3c2=O)cc1OC`, the “activity change, negative = inhibition” value rises from 0.24% to 0.831%.

First: CN1CCc2c(sc(NC(=O)c3ccc4ccccc4c3)c2C(N)=O)C1
Second: O=C(O)c1cccc(NC2=Nc3cccc4cccc2c34)c1
The “activity change, negative = inhibition” value of the first is higher: 6.69% for the first, -2.81% for the second.

First: NNC(=O)CC1=NNC(=O)C1
Second: NNC(=O)C1C(O)CCC2CN3CCc4c([nH]c5ccccc45)C3CC21 (stereo not drawn)
The “activity change, negative = inhibition” value of the first is lower: 2.12% for the first, 2.2% for the second.

Going from `CC(C)(C)OC(=O)N1CCC[C@H]1c1nnc(SCc2cccc(Cl)c2)o1` to `Cc1ccc(C)c(OCC(=O)N(Cc2nnc(-c3ccccc3Cl)o2)C2CC2)c1`, the “activity change, negative = inhibition” value rises from 0.496% to 1.41%.

Compared with `CCN(C(=O)c1cccc(S(=O)(=O)N2CCc3ccccc32)c1)C1CCS(=O)(=O)C1` (stereo not drawn), `CC1Cc2ccccc2N1C(=O)CCS(=O)(=O)c1cccs1` (stereo not drawn) is higher in “activity change, negative = inhibition” value: -0.651% for the first, 1.13% for the second.

Going from `Cc1cccc(Nc2nc(N)c([N+](=O)[O-])c(NCc3ccccc3)n2)c1` to `O=C(OCc1ccccc1)N1C=CC2CC1c1c(Cl)cccc12` (stereo not drawn), the “activity change, negative = inhibition” value falls from 2.62% to 0.553%.

Compared with `COc1ccc(N=C2SC(CC(=O)Nc3ccccc3)C(=O)N2Cc2ccco2)cc1` (stereo not drawn), `Oc1ccccc1C=Nc1ccccc1-c1nc2ccccc2[nH]1` is higher in “activity change, negative = inhibition” value: 0.033% for the first, 0.308% for the second.

First: CCN(CCCNC(=O)Cn1cc2c(n1)CCCC2)c1cccc(C)c1
Second: CCCN(CCC)C(=O)C1c2ccccc2Oc2ccccc21
The “activity change, negative = inhibition” value of the first is lower: 1.47% for the first, 2.82% for the second.

First: CCOC(=O)c1sc(NC(=O)CSC(=S)N2CCN(C)CC2)nc1C
Second: O=C(NCCN1CCN(C(=O)c2cccs2)CC1)c1cccs1
The “activity change, negative = inhibition” value of the first is lower: -1.51% for the first, 0.287% for the second.

Compared with `Cc1c(Cl)cccc1NS(=O)(=O)c1ccc2c(c1)C1C=CCC1C(c1ccc(C(=O)O)cc1)N2` (stereo not drawn), `CSC(=NS(=O)(=O)c1ccc(N)cc1)NS(=O)(=O)c1cccs1` is higher in “activity change, negative = inhibition” value: -9.15% for the first, -0.26% for the second.

Compared with `N=c1ccn(Cc2ccc(Cl)cc2)cc1`, `Cc1ccc(N=Nc2c(O)[nH]c3ccc(F)cc23)cc1` is higher in “activity change, negative = inhibition” value: -0.38% for the first, 30.9% for the second.

Compared with `Cc1nc2c(=O)[nH]c(=S)[nH]c2[nH]c1=O`, `Cc1[nH][nH]c(=O)c1C(c1ccc(-c2ccc(Cl)c(C(=O)O)c2)o1)c1c(C)[nH][nH]c1=O` is higher in “activity change, negative = inhibition” value: -11.5% for the first, -11.2% for the second.

Compared with `O=C(CN(Cc1ccccc1F)C(=O)c1csnn1)NCc1ccc2c(c1)OCO2`, `O=C(Cn1c2ccccc2c2nc3n(c(=O)c21)CCS3)Nc1ccccc1C(F)(F)F` is lower in “activity change, negative = inhibition” value: 1.89% for the first, 0.798% for the second.

First: N=C1/C(=C\c2ccc(Br)o2)C(=O)N=C2SC(CC(=O)N3CCOCC3)=NN12
Second: O=C(CCn1c(=S)oc2ccccc21)N1CCN(c2ccc(F)cc2)CC1
The “activity change, negative = inhibition” value of the first is lower: -9.84% for the first, 1.94% for the second.
